Assay results reported in PubChem BioAssay (NCI).
The panel holds about 83,000 compounds, 20% with a hit somewhere; the sample as a whole holds those more often.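 The test compound was applied at a single concentration to cells in 96-well plates for 48 hours, and percent growth was recorded.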 The source made the active and inactive calls. Rule for the calls: active = growth percent below 10; inactive = the rest.

Key:
Experiment in all cases: NCI-60 one-dose screen, 48 h (100 = growth as untreated, 0 = no growth, -100 = all killed)
Details in all cases: 10 µM unless noted
NCI-H23 lung = tested on: NCI-H23 lung
NCI-H226 lung = tested on: NCI-H226 lung
NCI-H322M lung = tested on: NCI-H322M lung
HOP-62 NSCLC = tested on: HOP-62 NSCLC
HOP-92 NSCLC = tested on: HOP-92 NSCLC
NCI-H522 lung = tested on: NCI-H522 lung
A549/ATCC NSCLC = tested on: A549/ATCC NSCLC
786-0 renal = tested on: 786-0 renal
COLO 205 colon = tested on: COLO 205 colon

Measured: growth

O=C(CCCCCCN1CC(=O)N2[C@@H](c3ccccc3Cl)c3[nH]c4ccccc4c3C[C@H]2C1=O)NO
inactive: NCI-H23 lung 76.8% | NCI-H226 lung 95.4% | NCI-H322M lung 81.8% | HOP-62 NSCLC 73.3% | NCI-H522 lung 28.8% | A549/ATCC NSCLC 97% | 786-0 renal 83.8% | COLO 205 colon 59.6%
active: HOP-92 NSCLC -6.12%

O=c1c2cc(F)ccc2sc2c(NCCCN3CCCC3)nc3ccccc3c12
inactive: NCI-H23 lung 64.2% | NCI-H226 lung 79.2% | NCI-H322M lung 64.1% | HOP-62 NSCLC 63.5% | HOP-92 NSCLC 25.1% | A549/ATCC NSCLC 52.8% | 786-0 renal 37.1% | COLO 205 colon 46%

CCOC(=O)c1c(-c2ccc(Cl)cc2)c(C#N)c(=O)n(-c2ccccc2CC)c1N
inactive: NCI-H23 lung 76.9% | NCI-H226 lung 85.4% | NCI-H322M lung 78.7% | HOP-62 NSCLC 97.5% | HOP-92 NSCLC 65.9% | NCI-H522 lung 92% | A549/ATCC NSCLC 85% | 786-0 renal 93.4% | COLO 205 colon 111%

CN1C(=O)N(C)C2C1NN=c1s/c(=C\c3ccccc3)c(=O)n12 (centres undefined)
inactive: NCI-H23 lung 64.1% | NCI-H226 lung 80.2% | NCI-H322M lung 59% | HOP-62 NSCLC 46.9% | HOP-92 NSCLC 73.9% | A549/ATCC NSCLC 39.9% | 786-0 renal 30.5% | COLO 205 colon 11.9%

COc1cc2ncn3c(=O)c4c5c(sc4nc3c2cc1OC)CCCC5
inactive: NCI-H23 lung 91.4% | NCI-H226 lung 93.8% | NCI-H322M lung 96.9% | HOP-62 NSCLC 89.8% | HOP-92 NSCLC 115% | NCI-H522 lung 80.1% | A549/ATCC NSCLC 96.4% | 786-0 renal 105% | COLO 205 colon 106%

COc1ccc(-c2csc(C3=C(O)CN(CCCN4CCCC4=O)C3=N)n2)cc1OC
inactive: NCI-H23 lung 94.5% | NCI-H226 lung 97.2% | NCI-H322M lung 109% | HOP-62 NSCLC 90.2% | HOP-92 NSCLC 62.8% | NCI-H522 lung 119% | A549/ATCC NSCLC 91.6% | 786-0 renal 99.3% | COLO 205 colon 106%

NS(=O)(=O)c1cnccc1Sc1ccncc1S(N)(=O)=O
inactive: NCI-H23 lung 96.5% | NCI-H226 lung 95.2% | NCI-H322M lung 124% | HOP-62 NSCLC 91.7% | HOP-92 NSCLC 92.1% | NCI-H522 lung 115% | A549/ATCC NSCLC 109% | 786-0 renal 100% | COLO 205 colon 98.8%

Cc1occc1-c1n[nH]c(=S)n1N1C(=O)CSC1=S
inactive: NCI-H23 lung 102% | NCI-H226 lung 98.7% | NCI-H322M lung 99.4% | HOP-62 NSCLC 104% | HOP-92 NSCLC 103% | NCI-H522 lung 89.3% | 786-0 renal 100% | COLO 205 colon 111%

CCSC1=NC2C(N(CC)C(=O)N2CC)N1/N=C/C=C/c1ccccc1[N+](=O)[O-] (centres undefined)
active: NCI-H522 lung -1.31% | COLO 205 colon 3.83%
inactive: NCI-H23 lung 21.9% | NCI-H226 lung 47.1% | NCI-H322M lung 31.2% | HOP-62 NSCLC 33.7% | HOP-92 NSCLC 19.8% | A549/ATCC NSCLC 19% | 786-0 renal 19%

Cc1ccc(S(=O)(=O)NCC[C@@H]2C[C@H]2c2cc3ccccc3s2)cc1
inactive: NCI-H23 lung 93.2% | NCI-H226 lung 87.8% | NCI-H322M lung 101% | HOP-62 NSCLC 108% | HOP-92 NSCLC 101% | NCI-H522 lung 85.3% | A549/ATCC NSCLC 98.5% | 786-0 renal 100% | COLO 205 colon 120%

COc1ccc(NC(=O)c2nc(-c3cc(OC)c(OC)c(OC)c3)n(-c3cccc4ccccc34)n2)cc1OC
inactive: NCI-H23 lung 45.4% | NCI-H226 lung 44.9% | NCI-H322M lung 44.8% | HOP-62 NSCLC 42.1% | HOP-92 NSCLC 46.4% | NCI-H522 lung 21.8% | A549/ATCC NSCLC 50.6% | 786-0 renal 31.8% | COLO 205 colon 37.1%

C=C1C(=O)O[C@H]2[C@H]1CC/C(CNC(=O)/C=C/c1ccc(Cl)cc1Cl)=C\CC[C@@]1(C)O[C@@H]21
active: NCI-H23 lung -61.2% | NCI-H522 lung -84.2% | 786-0 renal -77.1% | COLO 205 colon -65.5%
inactive: NCI-H226 lung 64.2% | NCI-H322M lung 73.9% | HOP-62 NSCLC 17.2% | A549/ATCC NSCLC 20.9%

CC(=O)n1c(-c2ccc(Cl)cc2)nc2c(c1=O)C(c1ccc(Cl)cc1)c1sc3c(Cl)cccc3c1O2 (centres undefined)
active: NCI-H23 lung -0.859% | NCI-H226 lung 9.2% | HOP-62 NSCLC 7.03% | HOP-92 NSCLC 1.47% | NCI-H522 lung -32.9% | A549/ATCC NSCLC -63.7% | 786-0 renal -50.1% | COLO 205 colon -55.9%
inactive: NCI-H322M lung 16.7%

Cc1cccc(NC(=O)N/C(N)=N/c2nc(C)c(C)s2)c1
inactive: NCI-H23 lung 61.9% | NCI-H226 lung 71.3% | NCI-H322M lung 82.7% | HOP-62 NSCLC 55.3% | HOP-92 NSCLC 67.5% | A549/ATCC NSCLC 42.6% | 786-0 renal 83.1% | COLO 205 colon 36%

CCN(CC)CCN1C(=O)c2c(c(C)c3c(oc4cc(O)ccc43)c2C)C1=O
inactive: NCI-H23 lung 92.7% | NCI-H226 lung 29.2% | NCI-H322M lung 89.1% | HOP-62 NSCLC 93.1% | HOP-92 NSCLC 72.1% | COLO 205 colon 12.8%
active: NCI-H522 lung -37.1% | A549/ATCC NSCLC -65.3% | 786-0 renal -80.9%

NC(=S)Nc1cccc(O)c1
inactive: NCI-H23 lung 90.6% | NCI-H226 lung 96.9% | NCI-H322M lung 88.9% | HOP-62 NSCLC 89.8% | HOP-92 NSCLC 98.9% | NCI-H522 lung 93.1% | 786-0 renal 100% | COLO 205 colon 129%

CN(C)c1ccc(-c2ccc3[nH]c(=O)nc(-c4ccccc4)c3c2)cn1
inactive: NCI-H23 lung 62.1% | NCI-H226 lung 66.6% | NCI-H322M lung 77.5% | HOP-62 NSCLC 63% | HOP-92 NSCLC 59.1% | NCI-H522 lung 19.2% | 786-0 renal 44.5% | COLO 205 colon 37.1%

C=C1C(=O)O[C@H]2[C@H]1CC/C(COC(=O)C(=O)c1cn(C)c3ccc(OC)cc13)=C\CC[C@@]1(C)O[C@@H]21
active: NCI-H23 lung -36.1% | NCI-H226 lung -67.5% | NCI-H322M lung -62.2% | HOP-62 NSCLC -45.9% | HOP-92 NSCLC -72.3% | NCI-H522 lung -61.4% | A549/ATCC NSCLC -62% | 786-0 renal -87.4% | COLO 205 colon -57%

Cc1cc(NCCCCNc2ccnc3cc(Cl)ccc23)nc(Nc2ccc(C(=O)N3CCCC3)cc2)n1
active: COLO 205 colon -42.8%
inactive: NCI-H23 lung 81.4% | NCI-H226 lung 108% | NCI-H322M lung 67.6% | HOP-62 NSCLC 92.5% | HOP-92 NSCLC 72.6% | NCI-H522 lung 26.5% | A549/ATCC NSCLC 24% | 786-0 renal 68.4%

Cc1ccc(-c2c(-c3ccccc3)c(=O)oc3ccc(C)cc23)cc1
inactive: NCI-H23 lung 96.1% | NCI-H226 lung 89.6% | NCI-H322M lung 97.8% | HOP-62 NSCLC 101% | HOP-92 NSCLC 84% | NCI-H522 lung 107% | A549/ATCC NSCLC 91% | 786-0 renal 105% | COLO 205 colon 91.4%

CCN(CC)c1ccc(C(=O)c2ccc(N(CC)CC)cc2)cc1
active: NCI-H23 lung 3.77% | NCI-H522 lung 3.66% | 786-0 renal 4.16% | COLO 205 colon -29%
inactive: NCI-H226 lung 48.5% | NCI-H322M lung 54.7% | HOP-62 NSCLC 29.2% | HOP-92 NSCLC 51.2% | A549/ATCC NSCLC 31.9%

O=C(Nc1ccc(Nc2ccncc2)cc1)c1ccc(C(=O)Nc2ccc(Nc3ccncc3)cc2)cc1
inactive: NCI-H23 lung 59.2% | NCI-H226 lung 68.8% | NCI-H322M lung 71.9% | HOP-62 NSCLC 82.1% | A549/ATCC NSCLC 69.5% | 786-0 renal 84.5% | COLO 205 colon 27.7%

O=C1/C(=C\c2c[nH]c3ccccc23)c2ccccc2N1c1c(Cl)cccc1Cl
active: NCI-H23 lung -80.1% | HOP-92 NSCLC -13.7% | A549/ATCC NSCLC 0.113% | 786-0 renal -37.7% | COLO 205 colon -100%
inactive: NCI-H226 lung 14.7% | NCI-H322M lung 18.8% | HOP-62 NSCLC 19.6%

N#Cc1c(N)nn(C(=O)c2ccc(NC(=O)c3ccccn3)cc2)c1-c1ccc(Cl)cc1
inactive: NCI-H23 lung 20% | NCI-H226 lung 20.1% | NCI-H322M lung 22.2% | NCI-H522 lung 36.3% | A549/ATCC NSCLC 35.4%
active: HOP-62 NSCLC -18.4% | 786-0 renal 9.76% | COLO 205 colon 1.15%

O=C(c1ccc(Nc2nccc(NCCCCNc3ccnc4cc(Cl)ccc34)n2)cc1)N1CCCCC1
active: 786-0 renal 0.767% | COLO 205 colon -58.6%
inactive: NCI-H23 lung 45.3% | NCI-H226 lung 91.3% | NCI-H322M lung 51.3% | HOP-62 NSCLC 69.7% | HOP-92 NSCLC 59.2% | NCI-H522 lung 33.2% | A549/ATCC NSCLC 25.8%

CC(C)(C)CC(C)(C)Nc1c(-c2ccncc2)nc2cnccn12
inactive: NCI-H23 lung 99.2% | NCI-H226 lung 90.3% | NCI-H322M lung 103% | HOP-62 NSCLC 104% | HOP-92 NSCLC 87.1% | NCI-H522 lung 87.1% | A549/ATCC NSCLC 96.4% | 786-0 renal 96.6% | COLO 205 colon 101%

Cc1ccc(Nc2ccc(Nc3ccc(C)cc3)c3c2C(=O)c2cccc(O)c2C3=O)cc1
inactive: NCI-H23 lung 84.5% | NCI-H226 lung 73.1% | NCI-H322M lung 108% | HOP-62 NSCLC 101% | HOP-92 NSCLC 70.4% | NCI-H522 lung 90.6% | 786-0 renal 111% | COLO 205 colon 102%

CC1=C([Se]CC(OC(=O)[C@@H](CO)NC(=O)OC(C)(C)C)C(=O)NC(C)(C)C)C(=O)c2ccccc2C1=O (some centres undefined)
active: NCI-H23 lung -74.5% | NCI-H226 lung -98.5% | NCI-H322M lung -73.1% | HOP-62 NSCLC -60.1% | HOP-92 NSCLC -68.8% | NCI-H522 lung -92.8% | A549/ATCC NSCLC -11.5% | 786-0 renal -100% | COLO 205 colon -100%

O=C(Nc1cccc2c(O)c(N=Nc3ccc(S(=O)(=O)Nc4nccs4)cc3)cc(N=Nc3ccc(S(=O)(=O)Nc4nccs4)cc3)c12)C(Cl)Cl
inactive: NCI-H23 lung 103% | NCI-H226 lung 98.8% | NCI-H322M lung 89.7% | HOP-62 NSCLC 96.8% | HOP-92 NSCLC 24.7% | A549/ATCC NSCLC 92.2% | 786-0 renal 103% | COLO 205 colon 99%
active: NCI-H522 lung -42.5%
